Drawing on PubChem BioAssay (EPA / NIEHS), this text covers AC50 and outcome for 15 compounds.

Several values for one entry are separate records, joined by “and”; a condition that tells them apart may be missing. Equal values may be shown once. Activity calls are given as the source filed them. How the source made its calls: active means hit-call score of the fitted dose curve at least 0.9, where 1 is the maximum; inactive means score below 0.9.

Common to all, as to conditions: primary human HUVEC with PBMC; actives raise or lower the signal
Read-out in assay [1]: Monocyte Chemoattractant Protein-1 (MCP1), CCL2 (gene 6347)
Description: BSK_LPS_MCP1: BioMAP Diversity Plus: LPS Assay for Monocyte Chemoattractant Protein-1 (MCP1) Biomarker Activity (AID 2283081).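 On AC50: secreted MCP-1 protein quantified by ELISA in culture supernatant.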 In outline:
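ELISA read-out of MCP-1 after 24 h chemical dosing of a human umbilical vein endothelial cell/peripheral blood mononuclear cell co-culture stimulated with LPS. Gain or loss of signal fitted relative to DMSO controls.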

A short description of assay [2]: BSK_LPS_PGE2: BioMAP Diversity Plus: LPS Assay for Prostaglandin E2 (PGE2) Biomarker Activity (AID 2283082).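 On AC50: secreted prostaglandin E2 measured by ELISA in LPS-stimulated co-culture.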 In outline: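 ELISA read-out of PGE2 from human umbilical vein endothelial cells co-cultured with peripheral blood mononuclear cells under LPS, 24 h post-dose. Gain or loss of signal scored relative to DMSO baseline.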
Read-out in assay [3]: Macrophage colony-stimulating factor (MCSF), CSF1 (gene 1435)
The assay is described as follows: BSK_LPS_MCSF: BioMAP Diversity Plus: LPS Assay for Macrophage colony-stimulating factor (MCSF) Biomarker Activity (AID 2283083). In outline:
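HUVEC + PBMC co-culture (human primary), 24 h post-dose; M-CSF by ELISA; gain/loss of signal fitted bidirectionally vs DMSO baseline.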

Read-out in assay [4]: Tissue Factor, F3 (gene 2152)
The assay is described as follows: BSK_LPS_TissueFactor: BioMAP Diversity Plus: LPS Assay for Tissue Factor Biomarker Activity (AID 2283084). The procedure, abridged: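 HUVEC/PBMC co-culture, LPS-activated; CD142 ELISA read 24 h post-dose; bidirectional curve fit vs DMSO negative control.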

Read-out in assay [5]: Tumor necrosis factor (Homo sapiens) (UniProt P01375)
Description: BSK_LPS_TNFa: BioMAP Diversity Plus: LPS Assay for Tumour Necrosis Factor alpha (TNFa) Biomarker Activity (AID 2283085).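 On AC50: TNFa protein level quantified by ELISA in the co-culture.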 In outline:
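HUVEC/PBMC co-culture, LPS-stimulated; 24 h post-dose; TNFa by ELISA; gain or loss of signal fitted bidirectionally vs DMSO baseline.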

Read-out in another assay: CD38, CD38 (gene 952)
Description: BSK_SAg_CD38: BioMAP Diversity Plus: SAg Assay for CD38 Biomarker Activity (AID 2283087). In outline: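 Measures CD38 on a human endothelial/PBMC co-culture driven by SEB and TSST-1, 24 h after compound exposure, using ELISA with fluorescence detection; DMSO defines baseline for bidirectional curve fitting.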

Read-out in a further assay: CD40, CD40 (gene 958)
The assay is described as follows: BSK_SAg_CD40: BioMAP Diversity Plus: SAg Assay for CD40 Biomarker Activity (AID 2283088). In outline: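 HUVEC/PBMC co-culture, 24 h post-dose; CD40 by ELISA, fluorescence intensity; bidirectional fit vs DMSO negative control.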

Read-out in the next assay: CD69, CD69 (gene 969)
The assay is described as follows: BSK_SAg_CD69: BioMAP Diversity Plus: SAg Assay for CD69 Biomarker Activity (AID 2283089).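 On AC50: cell surface CD69 protein quantified by ELISA with fluorescence detection.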 The procedure, abridged: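 Endothelial/PBMC co-culture; chemical added; 24 h incubation; CD69 ELISA with fluorescence detection; bidirectional fit vs DMSO.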

Read-out in assay [6]: Monocyte Chemoattractant Protein-1 (MCP1), CCL2 (gene 6347)
Description: BSK_SAg_MCP1: BioMAP Diversity Plus: SAg Assay for Monocyte Chemoattractant Protein-1 (MCP1) Biomarker Activity (AID 2283090). In outline:
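Values derive from bidirectional fitting of ELISA-measured MCP1 against DMSO controls. Readings were taken 24 h after dosing human vascular endothelial cells co-cultured with peripheral blood mononuclear cells under superantigen stimulation.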

By AC50 is commonly meant the concentration giving half of the maximal activity seen.

Chain of Tumor necrosis factor (Homo sapiens) (P01375 whole entry, looked up): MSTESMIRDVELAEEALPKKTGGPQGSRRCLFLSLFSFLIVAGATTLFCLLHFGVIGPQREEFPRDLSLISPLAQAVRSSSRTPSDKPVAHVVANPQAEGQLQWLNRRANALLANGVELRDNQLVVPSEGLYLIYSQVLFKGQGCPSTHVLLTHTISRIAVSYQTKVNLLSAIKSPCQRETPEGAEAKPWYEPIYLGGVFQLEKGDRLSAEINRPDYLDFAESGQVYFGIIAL

For the compound `O=C1OC2(c3ccccc31)c1cc(I)c(O)c(I)c1Oc1c2cc(I)c(O)c1I`, the AC50 in [1] was 6.33 µM (active); in assay [2], 3.14 µM (active); in assay [3], 6.69 µM (active); in assay [4], 19.8 µM (active); in the assay with CD38, CD38 (gene 952), 7.06 µM (active); in the assay with CD40, CD40 (gene 958) it was 12 µM (active). Besides, the AC50 with CD69, CD69 (gene 969) is 10.5 µM (active); in assay [6] it was 10.2 µM (active). In addition, the result in [5] was inactive.

For `Oc1ccc(Cc2ccccc2O)cc1`, the outcome in assay [1] was “inactive”; in assay [3], “inactive”; in [4], “inactive”; in assay [5], “inactive”; in the assay with CD38, CD38 (gene 952) it was “inactive”; with CD40, CD40 (gene 958), “inactive”. The outcome with CD69, CD69 (gene 969) was “inactive”; in [6], “inactive”. Moreover, in assay [2], the AC50 is 1.77 µM (active) and 3.97 µM (active).

On to `CN(C)c1ccc(C(=C2C=CC(=[N+](C)C)C=C2)c2ccccc2)cc1`, for which the AC50 in assay [1] is 0.0133 µM (active); in [2], 0.0082 µM (active); in assay [3], 0.0379 µM (active); in assay [4] it was 0.025 µM (active); in assay [5], 0.0138 µM (active); with CD38, CD38 (gene 952), 0.0535 µM (active). Besides, the AC50 is 0.00857 µM (active) with CD40, CD40 (gene 958); 0.00338 µM (active) with CD69, CD69 (gene 969); 0.026 µM (active) in [6].

With `CN(C)CCOC(c1ccccc1)c1ccccc1`, the outcome is “inactive” in assay [1]; “inactive” in assay [2]; “inactive” in [4]; “inactive” in [5]; “inactive” with CD38, CD38 (gene 952); “inactive” in the assay with CD40, CD40 (gene 958). In addition, the outcome with CD69, CD69 (gene 969) is “inactive”; in assay [6], “inactive”.

On to `C=CC(C)(CCC=C(C)C)OC(C)=O` (centres undefined), for which the outcome is “inactive” in assay [1]; “inactive” in assay [2]; “inactive” in assay [3]; “inactive” in [4]; “inactive” in assay [5]; “inactive” in the assay with CD38, CD38 (gene 952). The outcome was “inactive” with CD40, CD40 (gene 958); “inactive” in the assay with CD69, CD69 (gene 969); “inactive” in assay [6].

Take `C=CC(=O)OCCC(F)(F)C(F)(F)C(F)(F)C(F)(F)C(F)(F)C(F)(F)C(F)(F)C(F)(F)F`: the outcome was “inactive” in [1]; “inactive” in assay [2]; “inactive” in assay [3]; “inactive” in [4]; “inactive” in assay [5]; “inactive” with CD38, CD38 (gene 952). In addition, the outcome in the assay with CD40, CD40 (gene 958) is “inactive”; in the assay with CD69, CD69 (gene 969), “inactive”; in assay [6], “inactive”.

On to `CC(C)(C)c1ccc(O)c(O)c1`, for which the AC50 in assay [1] was 29.1 µM (active); in assay [3] it was 29.2 µM (active); in assay [4], 20 µM (active); in assay [5] it was 32.8 µM (active); in the assay with CD38, CD38 (gene 952), 28.5 µM (active); with CD40, CD40 (gene 958), 27.3 µM (active). The AC50 with CD69, CD69 (gene 969) was 20 µM (active); in [6], 30.6 µM (active). For the same compound, in assay [2], the outcome was inactive.

In the case of `N=C(N)c1ccc(OCCCCCOc2ccc(C(=N)N)cc2)cc1`, the outcome is “inactive” in assay [1]; “inactive” in [2]; “inactive” in assay [4]; “inactive” in [5]; “inactive” in the assay with CD38, CD38 (gene 952); “inactive” with CD40, CD40 (gene 958). The result in [6] was inactive. For the same compound, the AC50 in [3] was 13.5 µM (active); with CD69, CD69 (gene 969), 1.21 µM (active).

Turning to `O=C(O)CCC(F)(F)C(F)(F)C(F)(F)C(F)(F)C(F)(F)C(F)(F)F`, the outcome in [1] is “inactive”; in [2], “inactive”; in [3], “inactive”; in [4] it was “inactive”; in assay [5] it was “inactive”; in the assay with CD38, CD38 (gene 952), “inactive”. Also, the outcome in the assay with CD40, CD40 (gene 958) is “inactive”; with CD69, CD69 (gene 969), “inactive”; in [6] it was “inactive”.

`O=C(NO)c1ccccc1`: the outcome in assay [1] is “inactive”; in assay [2], “inactive”; in assay [3] it was “inactive”; in assay [4], “inactive”; in assay [5], “inactive”; in the assay with CD38, CD38 (gene 952), “inactive”. For the same compound, the outcome with CD40, CD40 (gene 958) was “inactive”; in the assay with CD69, CD69 (gene 969), “inactive”; in [6] it was “inactive”.

With `CCCCCc1ccc(O)cc1`, the AC50 in assay [1] was 31.4 µM (active); in [2], 1.39 µM (active); in assay [3] it was 27.2 µM (active); in assay [4], 29 µM (active); in [5], 31.4 µM (active); with CD38, CD38 (gene 952) it was 33.6 µM (active). Moreover, the AC50 was 29.6 µM (active) with CD40, CD40 (gene 958); 30.9 µM (active) with CD69, CD69 (gene 969); 27.5 µM (active) in assay [6].

Consider `O=C1c2ccc(O)c(O)c2C(=O)c2c(O)ccc(O)c21`, for which the outcome in assay [1] was “inactive”; in assay [2], “inactive”; in assay [3], “inactive”; in assay [4] it was “inactive”; in assay [5], “inactive”; in the assay with CD38, CD38 (gene 952), “inactive”. The outcome with CD40, CD40 (gene 958) was “inactive”; with CD69, CD69 (gene 969), “inactive”; in assay [6] it was “inactive”.

Consider `COC1=CC(=O)C[C@@H](C)[C@]12Oc1c(Cl)c(OC)cc(OC)c1C2=O`, for which the outcome was “inactive” in [1]; “inactive” in [2]; “inactive” in assay [3]; “inactive” in assay [4]; “inactive” in assay [5]; “inactive” with CD38, CD38 (gene 952). Besides, the outcome with CD40, CD40 (gene 958) is “inactive”; in the assay with CD69, CD69 (gene 969), “inactive”; in assay [6], “inactive”.

`Cc1ccc(N=Nc2c(O)ccc3ccccc23)c(C)c1`: the outcome is “inactive” in assay [1]; “inactive” in assay [2]; “inactive” in [3]; “inactive” in assay [5]; “inactive” in the assay with CD38, CD38 (gene 952); “inactive” with CD40, CD40 (gene 958). The outcome was “inactive” with CD69, CD69 (gene 969) and “inactive” in assay [6]. Also, in assay [4], the AC50 is 7.3 µM (active).

Regarding `CCCCCCCCCCCCCCCCCC[N+](C)(C)Cc1ccccc1`, the AC50 in [1] was 2.97 µM (active); in [3], 2.73 µM (active); in assay [4], 2.69 µM (active); in [5], 3.58 µM (active); with CD38, CD38 (gene 952), 2.73 µM (active); with CD40, CD40 (gene 958), 2.74 µM (active). The AC50 is 2.73 µM (active) with CD69, CD69 (gene 969) and 3.01 µM (active) in assay [6]. The result in assay [2] was inactive.
